The text below walks through data of PubChem BioAssay (EPA / NIEHS).

The source made the active and inactive calls. Rule for the calls: active = hit-call score of the fitted dose curve at least 0.9, where 1 is the maximum; inactive = score below 0.9.

A short description of the experiment: CCTE_Deisenroth_5AR_NBTE_acceptor: CCTE's 5alpha-reductase NanoBRET Target Engagement Assay - Autofluorescence Screen, Deisenroth Lab (AID 2284321).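 Note: compound fluorescence in the acceptor channel under 460 nm excitation flags autofluorescence artifacts.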 Particulars: actives raise or lower the signal. Put shortly:
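Acceptor fluorescence intensity was read as an artifact-detection endpoint. Test chemicals at an assumed nominal 100 uM were excited at 460 nm across three independent runs. Activity was fitted bidirectionally against DMSO.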
(In general: Bioluminescence resonance energy transfer reports proximity on the nanometre scale.)
`COc1cc([N+](=O)[O-])ccc1N`: the result was inactive.

The term AC50 denotes the concentration at which the activity in the assay is half-maximal. For `CCCCCCCCCCCCOS(=O)(=O)O`, the half-maximal activity concentration (AC50) is 44.8 µM (active). With `CCCCCCCCCCCC`, the molecule was called inactive.

As to `CCCCc1oc2ccccc2c1C(=O)c1cc(I)c(OCCN(CC)CC)c(I)c1`, the outcome was inactive.

Consider `O=C1OC2(c3ccccc31)c1cc(I)c(O)c(I)c1Oc1c2cc(I)c(O)c1I`, for which the AC50 is 1.79 µM (active).

Take `CCc1ccccc1O`: the outcome was inactive. Take `NC(=NCCCCCCN=C(N)/N=C(\N)Nc1ccc(Cl)cc1)/N=C(\N)Nc1ccc(Cl)cc1`: the AC50 was 50 µM (active). Take `CCCCCCc1ccc(N)cc1`: the molecule was classed as inactive.
